Laboratory results taken from PubChem BioAssay (Tox21).
Inconclusive results are not listed. A call without a number means that no potency is given here. The source holds several records for some structures; these can differ, active in one and inactive in another. Calls of active or inactive are those of the source. Unless noted, calls follow the shape of the full dose curve.

Columns and labels:
[1] = Nuclear factor erythroid 2-related factor 2/antioxidant responsive element (Nrf2/ARE) small molecule agonists: qHTS cell viability counter screen in human keratinocytes (AID 1919968; active = well fitted curve in the direction sought with a large enough effect in the repeat runs; an effect the other way counts as inactive or inconclusive; also: nearly all actives have a fitted effect of over 55% in size; also: potency is read from the fitted curve at half-maximal effect)
Procedure, shortened: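 Cells of the KeratinoSens line were plated at 1,500 per well and left for 5 h before compound transfer from DMSO stocks. After a 23 h incubation (37 C, 5% CO2), CellTiter-Fluor was added. Signal was taken as fluorescence intensity 1 h later.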

[2] = target: KiSS-1 receptor (Homo sapiens) (UniProt Q969F8); assay: Human kisspeptin (KISS1R) small molecule agonists, calcium flux assay in KISS1R-HEK293 cells (AID 1920064; active = well fitted curve in the direction sought with a large enough effect in the repeat runs; an effect the other way counts as inactive or inconclusive)
Procedure, shortened: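 Cell line: HEK293, stable human KISS1R. Dye loading 1 h at 37 C after 18 h culture. Read: kinetic fluorescence, 480/540 nm, 3 min at 1 s intervals.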

[3] = G protein-coupled receptor (GPCR) small molecule agonists, calcium flux assay: HEK293 wild type cell line counter screen (AID 1920065)
Procedure, shortened: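 Tox21 10K compounds, 15 concentrations each in triplicate, pin-transferred in DMSO onto dye-loaded cells; kinetic read at 480/540 nm for 3 min, 1 s intervals.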

[4] = p53 small molecule agonists, cell-based qHTS assay with human liver microsomes (AID 1963577);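 also: p53 response element beta-lactamase reporter cells with liver microsomes plus NADPH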
Procedure, shortened: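 Metabolically competent format: test substances, human liver microsomes and NADPH (both 0.5 mg/mL final) incubated with p53RE-bla cells 16 h at 37 C. Beta-lactamase reporter signal then quantified by fluorescence.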

[5] = p53 small molecule agonists, cell-based qHTS assay with rat liver microsomes (AID 1963578)
Procedure, shortened: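 Each plate received p53RE-bla cells, then compound, then rat liver microsomes and NADPH (both 0.5 mg/mL final). Plates were held 16 h at 37 C, and beta-lactamase activity was detected with LiveBLAzer over 2 h.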

[6] = p53 small molecule agonists, cell-based qHTS assay with human liver microsomes: qHTS cell viability counter screen (AID 1963579); also: nearly all actives have a fitted effect of over 45% in size
Procedure, shortened: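 Tox21 library compounds, delivered from DMSO stocks, were tested on p53RE-bla cells together with 0.5 mg/mL human liver microsomes and 0.5 mg/mL NADPH (final) over 16 h at 37 C; CellTiter-Glo luminescence served as the cytotoxicity measure.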

[7] = p53 small molecule agonists, cell-based qHTS assay with rat liver microsomes: qHTS cell viability counter screen (AID 1963580); also: nearly all actives have a fitted effect of over 45% in size; also: potency is read from the fitted curve at half-maximal effect
Procedure, shortened: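 Cytotoxicity counter screen: intracellular ATP measured by CellTiter-Glo luminescence in the same wells as the beta-lactamase reporter read, on HCT-116 p53RE-bla cells exposed 16 h at 37 C to compounds with rat liver microsomes and NADPH, each 0.5 mg/mL final.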

[8] = p53 small molecule agonists, cell-based qHTS assay: qHTS cell viability counter screen (AID 1963581); also: nearly all actives have a fitted effect of over 45% in size
Procedure, shortened: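 ATP content measured by luminescence in HCT-116 p53RE-bla cells treated 16 h at 37 C, same wells as the reporter screen.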

[9] = p53 small molecule agonists, cell-based qHTS assay (AID 1963582; active = well fitted activation curve with a large enough effect in the signal ratio in the repeat runs, not every such curve was filed as active; the % refers to the signal ratio)
Procedure, shortened: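 16 h compound exposure (37 C) of p53 response element–bla cells, preceded by 5 h recovery at 37 C/5% CO2; read-out via LiveBLAzer B/G FRET substrate, 2 h RT, fluorescence intensity.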

[10] = target: 5-hydroxytryptamine receptor 2A (Homo sapiens) (UniProt P28223); assay: 5-hydroxytryptamine receptor 2A (HTR2A) small molecule antagonists, cell-based qHTS assay (AID 1963586); also: nearly all actives have a fitted effect of over 45% in size
Procedure, shortened: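 CHO cells stably expressing human HTR2A were plated for 18 h at 37 C, then loaded with calcium dye for 1 h. Compounds were preincubated 5 min at room temperature before DOI (4 nM solution) was added. Kinetic fluorescence was read for 3 min.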

[11] = target: 5-hydroxytryptamine receptor 2A (Homo sapiens) (UniProt P28223); assay: 5-hydroxytryptamine receptor 2A (HTR2A) small molecule agonists, cell-based qHTS assay (AID 1963587); also: nearly all actives have a fitted effect of over 30% in size
Procedure, shortened: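 CHO cells stably expressing human HTR2A, plated 18 h, loaded with calcium dye 1 h at 37 C. Agonist mode: compounds added and intracellular calcium fluorescence recorded kinetically for 2 min at 1 sec intervals.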

[12] = target: Muscarinic acetylcholine receptor M1 (Homo sapiens) (UniProt P11229); assay: Cholinergic receptor muscarinic 1 (CHRM1) small molecule antagonists, cell-based qHTS assay (AID 1963588); also: nearly all actives have a fitted effect of over 40% in size
Procedure, shortened: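 Compounds were tested at 15 concentrations in three independent runs. Dye-loaded CHRM1-CHO cells were exposed 5 min at room temperature before stimulation by acetylcholine added at 50nM. Intracellular calcium was read kinetically on FDSS for 3 min.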

[13] = target: Muscarinic acetylcholine receptor M1 (Homo sapiens) (UniProt P11229); assay: Cholinergic receptor muscarinic 1 (CHRM1) small molecule agonists, cell-based qHTS assay (AID 1963589); also: nearly all actives have a fitted effect of over 35% in size
Procedure, shortened: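 Homogeneous fluorescence calcium flux, agonist mode. Human M1-expressing CHO cells; compound dosed at 15 concentrations, three independent runs; signal sampled every 1 sec.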

[14] = cAMP Responsive Elements (CRE) small molecule agonists, cell-based qHTS assay (AID 1963590)
Procedure, shortened: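 HEK 293T cells stably bearing CRE-bla were plated at 2,000 cells per well and rested 18 h. Compounds, positive controls or DMSO were added for 3 h at 37 C. LiveBLAzer B/G substrate was then loaded for 2 h at room temperature.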

[15] = cAMP Responsive Elements (CRE) small molecule antagonists, cell-based qHTS assay (AID 1963591; active = well fitted inhibition curve with a large enough effect in the signal ratio in the repeat runs, not every such curve was filed as active; the % refers to the signal ratio)
Procedure, shortened: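 First, CRE-bla HEK293T cells settled 18 h at 37 C. Next, compound and 0.25 uM final NKH477 were applied for 3 h. Last, LiveBLAzer B/G substrate was loaded for 2 h at room temperature.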

[16] = target: Beta-2 adrenergic receptor (Homo sapiens) (UniProt P07550); assay: Adrenergic beta2 receptor (ADRB2) small molecule antagonists, cell-based qHTS assay (AID 1963592); also: series mostly up to about 92 µM; nearly all actives have a fitted effect of over 50% in size
Procedure, shortened: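 Assay format: CHO-ADRB2 cells, 18-20hr seeding at 37C/5% CO2, then compound plus 1nM isoproterenol agonist mix for 0.5hr RT. Homogeneous time-resolved fluorescence cAMP detection after 1hr, expressed as 665/615 nm ratio.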

[17] = target: D(2) dopamine receptor (Homo sapiens) (UniProt P14416); assay: Dopamine D2 receptor (DRD2) small molecule agonists, cell-based qHTS assay (AID 1963594); also: nearly all actives have a fitted effect of over 35% in size
Procedure, shortened: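 HEK293 cells stably expressing human DRD2, pre-treated with PDE inhibitor Ro20-1724 (0.1 mM final) and compound 10 min at room temperature, then stimulated with NKH477 (200nM […]) for 30 min. cAMP read by HTRF (665/620 nm).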

[18] = target: D(2) dopamine receptor (Homo sapiens) (UniProt P14416); assay: Dopamine D2 receptor (DRD2) small molecule antagonists, cell-based qHTS assay (AID 1963595; active = well fitted inhibition curve with a large enough effect in the signal ratio in the repeat runs, with a control signal flat; the % refers to the signal ratio)
Procedure, shortened: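 In this cell-based antagonist screen, compounds act for 10 min at room temperature before a 30 min challenge with 12 nM quinpirole and 200 nM NKH477. cAMP is quantified by HTRF competition in DRD2-HEK293 cells containing 0.1 mM Ro20-1724.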

[19] = target: Gonadotropin-releasing hormone receptor (Homo sapiens) (UniProt P30968); assay: Human gonadotropin-releasing hormone receptor (GnRHR) small molecule agonists, calcium flux assay in GnRHR-HEK293 cells (AID 1920063); also: nearly all actives have a fitted effect of over 35% in size
Procedure, shortened: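 Compounds dissolved in DMSO are pin-transferred onto dye-loaded GnRHR-HEK293 cells, which were seeded 18 h before at 37 C/5% CO2. Calcium signal is read as fluorescence intensity at 1 s intervals for 3 min.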

[20] = target: Beta-2 adrenergic receptor (Homo sapiens) (UniProt P07550); assay: Adrenergic beta2 receptor (ADRB2) small molecule agonists, cell-based qHTS assay (AID 1963593);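 also: CHO cells stably overexpressing human ADRB2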
Procedure, shortened: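 CHO cells stably over-expressing ADRB2 were plated overnight at 37C, then dosed with compounds plus a stimulation mix containing 100uM IBMX and 25uM Ro-20-1724 for 0.5hr at room temperature. cAMP was measured by HTRF competition, 1hr.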

KiSS-1 receptor (Homo sapiens), sequence (Q969F8 whole entry, looked up): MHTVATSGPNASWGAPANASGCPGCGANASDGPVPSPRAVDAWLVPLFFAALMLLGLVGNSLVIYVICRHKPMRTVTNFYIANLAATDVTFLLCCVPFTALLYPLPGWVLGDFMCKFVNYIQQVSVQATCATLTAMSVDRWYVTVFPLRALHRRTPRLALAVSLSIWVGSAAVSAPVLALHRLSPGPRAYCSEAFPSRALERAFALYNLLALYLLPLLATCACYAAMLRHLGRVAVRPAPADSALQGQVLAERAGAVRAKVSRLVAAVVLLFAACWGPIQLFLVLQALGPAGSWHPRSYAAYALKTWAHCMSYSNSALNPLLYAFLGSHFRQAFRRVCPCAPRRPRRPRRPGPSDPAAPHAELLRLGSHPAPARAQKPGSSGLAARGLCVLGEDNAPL
Muscarinic acetylcholine receptor M1 (Homo sapiens), sequence (P11229 whole entry, looked up): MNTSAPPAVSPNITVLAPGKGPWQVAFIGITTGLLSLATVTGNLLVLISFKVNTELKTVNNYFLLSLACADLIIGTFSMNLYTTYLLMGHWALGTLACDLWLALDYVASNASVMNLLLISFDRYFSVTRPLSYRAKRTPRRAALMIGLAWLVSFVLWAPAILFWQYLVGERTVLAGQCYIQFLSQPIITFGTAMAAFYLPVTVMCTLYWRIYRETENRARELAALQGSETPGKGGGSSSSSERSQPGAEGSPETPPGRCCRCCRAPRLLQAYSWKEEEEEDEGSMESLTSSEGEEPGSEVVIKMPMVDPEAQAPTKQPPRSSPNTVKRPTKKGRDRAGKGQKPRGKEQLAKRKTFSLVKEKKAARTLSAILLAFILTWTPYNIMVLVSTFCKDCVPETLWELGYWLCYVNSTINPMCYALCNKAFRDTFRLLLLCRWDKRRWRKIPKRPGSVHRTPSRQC
Gonadotropin-releasing hormone receptor (Homo sapiens), sequence (P30968 whole entry, looked up): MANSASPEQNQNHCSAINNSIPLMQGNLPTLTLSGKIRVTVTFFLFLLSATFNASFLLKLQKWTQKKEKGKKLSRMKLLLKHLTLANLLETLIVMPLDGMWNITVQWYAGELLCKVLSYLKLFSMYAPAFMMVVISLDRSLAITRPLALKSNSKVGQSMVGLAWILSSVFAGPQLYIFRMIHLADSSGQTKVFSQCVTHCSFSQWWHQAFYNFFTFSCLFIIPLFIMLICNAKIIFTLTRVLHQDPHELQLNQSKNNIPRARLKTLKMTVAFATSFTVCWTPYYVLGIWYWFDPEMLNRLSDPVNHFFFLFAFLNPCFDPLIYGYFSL
5-hydroxytryptamine receptor 2A (Homo sapiens), sequence (P28223 whole entry, looked up): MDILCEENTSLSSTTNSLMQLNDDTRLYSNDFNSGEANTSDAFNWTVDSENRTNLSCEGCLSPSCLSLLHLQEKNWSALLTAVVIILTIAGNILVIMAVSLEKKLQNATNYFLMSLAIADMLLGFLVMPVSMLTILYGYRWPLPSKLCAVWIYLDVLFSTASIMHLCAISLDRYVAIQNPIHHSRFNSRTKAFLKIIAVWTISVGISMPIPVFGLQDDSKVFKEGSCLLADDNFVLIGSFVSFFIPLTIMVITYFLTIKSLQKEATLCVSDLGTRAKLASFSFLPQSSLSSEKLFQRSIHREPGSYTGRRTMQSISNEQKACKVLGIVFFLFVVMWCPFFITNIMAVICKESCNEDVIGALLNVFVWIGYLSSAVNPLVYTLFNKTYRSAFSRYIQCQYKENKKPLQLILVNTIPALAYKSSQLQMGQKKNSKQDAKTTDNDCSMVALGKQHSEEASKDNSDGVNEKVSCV
Beta-2 adrenergic receptor (Homo sapiens), sequence (P07550 whole entry, looked up): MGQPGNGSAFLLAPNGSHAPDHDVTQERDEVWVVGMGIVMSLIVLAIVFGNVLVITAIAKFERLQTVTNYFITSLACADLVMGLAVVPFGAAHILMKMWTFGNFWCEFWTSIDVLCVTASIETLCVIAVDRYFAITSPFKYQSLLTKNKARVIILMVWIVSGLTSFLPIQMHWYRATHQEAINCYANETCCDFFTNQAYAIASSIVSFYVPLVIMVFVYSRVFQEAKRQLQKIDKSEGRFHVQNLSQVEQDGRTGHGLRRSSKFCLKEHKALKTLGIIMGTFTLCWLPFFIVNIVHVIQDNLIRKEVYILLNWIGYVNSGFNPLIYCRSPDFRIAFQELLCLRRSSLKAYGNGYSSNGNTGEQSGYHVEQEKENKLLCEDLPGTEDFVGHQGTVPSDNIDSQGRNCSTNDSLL
D(2) dopamine receptor (Homo sapiens), sequence (P14416 whole entry, looked up): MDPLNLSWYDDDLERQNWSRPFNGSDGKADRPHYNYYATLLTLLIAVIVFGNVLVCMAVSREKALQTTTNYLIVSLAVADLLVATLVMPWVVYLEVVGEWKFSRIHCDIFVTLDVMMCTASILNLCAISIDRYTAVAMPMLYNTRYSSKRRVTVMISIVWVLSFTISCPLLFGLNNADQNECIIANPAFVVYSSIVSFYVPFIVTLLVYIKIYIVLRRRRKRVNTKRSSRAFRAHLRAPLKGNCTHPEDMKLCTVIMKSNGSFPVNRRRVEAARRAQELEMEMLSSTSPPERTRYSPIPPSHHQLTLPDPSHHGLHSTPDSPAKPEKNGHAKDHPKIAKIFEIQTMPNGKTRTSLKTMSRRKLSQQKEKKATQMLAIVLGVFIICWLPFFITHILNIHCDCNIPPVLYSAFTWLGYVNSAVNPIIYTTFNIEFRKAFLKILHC

| Structure (SMILES) | Potency [1] | Potency [2] | Potency [3] | Potency [4] | Potency [5] | Potency [6] | Potency [7] | Potency [8] | Potency [9] | Potency [10] | Potency [11] | Potency [12] | Potency [13] | Potency [14] | Potency [15] | Potency [16] | Potency [17] | Potency [18] | Potency [19] | Potency [20] |
| --- | --- | --- | --- | --- | --- | --- | --- | --- | --- | --- | --- | --- | --- | --- | --- | --- | --- | --- | --- | --- |
| CCCCCCCCC | inactive | inactive | inactive | inactive | inactive | inactive | inactive | inactive | inactive | inactive | inactive | inactive | inactive | inactive | inactive | inactive | inactive | inactive | – | – |
| Cc1ccc([N+](=O)[O-])c(C)c1 | 2.43 µM (active) and inactive | – | inactive | inactive | inactive | inactive | 18.2 µM (active) and inactive | inactive | inactive | inactive | inactive | inactive | inactive | inactive | inactive | inactive | inactive | inactive | inactive | inactive |
| CC(C)(C)C1CCC(O)CC1 (stereo not given) | inactive | inactive | inactive | inactive | inactive | inactive | inactive | inactive | inactive | inactive | inactive | inactive | inactive | inactive | inactive | inactive | inactive | inactive | – | inactive |
| CC(C)c1ccc(C(C)C)cc1 | inactive | inactive | inactive | inactive | inactive | inactive | inactive | inactive | inactive | inactive | inactive | inactive | inactive | inactive | inactive | inactive | – | inactive | – | inactive |
| CC(=O)c1ccc(S(=O)(=O)NC(=O)NC2CCCCC2)cc1 | inactive | – | inactive | inactive | inactive | inactive | – | inactive | – | – | inactive | inactive | inactive | inactive | inactive | inactive | inactive | inactive | inactive | inactive |
| c1ccc2c(c1)ccc1ccccc12 | inactive | – | inactive | inactive | inactive | inactive | inactive | inactive | inactive | inactive | inactive | inactive | inactive | inactive | – | – | inactive | inactive | inactive | – |
| CC1(C)C(=O)N(Cl)C(=O)N1Cl | inactive | – | inactive | inactive | inactive | inactive | inactive | inactive | inactive | inactive | inactive | inactive | inactive | inactive | inactive | inactive | inactive | inactive | inactive | inactive |
